Source: PubChem BioAssay (Tox21)
Activity calls are given as the source filed them. Calls come from the whole dose curve; as a rule, active = well fitted curve in the direction sought with a large enough effect in the repeat runs; inconclusive = weak or mixed curves; inactive = flat fitted curve, though single readings scatter.

Assay: qHTS assay to test for compound auto fluorescence at 460 nm (blue) in HepG2 cells (AID 720687)
Details: autofluorescence 405/460 nm, 1 h; series mostly up to 91.3 µM
From the text: U.S. Tox21 Program National Center for Advancing Translational Sciences [NCATS] NIH Chemical Genomics Center [NCGC] U.S. Environmental Protection Agency [EPA] National Institutes of Environmental Health Sciences [NIEHS] National Toxicology Program [NTP] U.S. Food and Drug Administration [FDA] Tox21 Assay Overview: Compound auto fluorescence often interferes with screening of the compound library against various biological targets and signaling pathways. Some of these compounds may have fluorophoric properties. Such properties may interfere with the assay outputs resulting in false positives and/or negatives. To decrease such complications and ensure the compound activities are relevant in terms of biological response, the Tox21 10K compound library was screened for auto fluorescence. From the fluorophores used as reporter signals in our screening assays, the auto fluorescence equivalencies of compounds against three fluorophores have been evaluated: Triamterene, Fluorescein and Rose Bengal sodium for blue, green and red fluorescence, respectively. The fluorescence intensities were measured using Excitation/Emission wavelengths at 405/460nm, 485/535nm and 540/590nm for blue, green and red labels, respectively. This assay includes the blue fluorescence data.
Tox21 Assay Protocol Summary: 2,000 HepG2 cells in 5 uL of culture medium (MEM containing 10% FBS) per well were dispensed into black wall/clear bottom 1536-well plates using a Multidrop Combi Dispenser (ThermoFisher Scientific, Waltham, MA). The assay plates were incubated overnight at 37 C to allow cell attachment to the well bottom, followed by the transfer of 23 nL compound or DMSO vehicle by a pintool work station (Kalypsys , San Diego, CA). After the assay plates were incubated for 1 hr at 37 C and 5% CO2, fluorescence intensities in the assay plates were measured by an Envision (PerkinElmer, Shelton, CT) plate reader using three labels for measuring blue, green and red fluorescence at […] 460, 535 and 590 nm respectively.
With N#CC1(N=NC2(C#N)CCCCC2)CCCCC1 the outcome was “inactive”. For CCCC[P+](CC)(CCCC)CCCC (tested in a mixture with another compound), the outcome was “inactive”. For C=CCOCC1CO1 (stereo not given), the outcome was “inactive”. With NNCCO the outcome was “inactive”. In the case of N#CC(C#N)=Cc1ccc(O)c(O)c1, the outcome is reported as “inactive”. With COCc1cnc(C2=NC(C)(C(C)C)C(=O)N2)c(C(=O)O)c1 (stereo not given) the outcome was “inactive”. For Nc1cc(Cl)cc(C(=O)O)c1Cl, the outcome was “inactive”. In the case of CCCCCCCCn1sccc1=O, the outcome is reported as “inactive”. For CC(C)CCCCCCCOC(=O)c1ccccc1C(=O)OCCCCCCCC(C)C, the outcome was “inactive”. In the case of NC(=O)CF, the outcome is reported as “inactive”. For C1CCNCC1, the outcome was “inactive”. For FC(F)OC(F)(F)C(F)Cl (stereo not given), the outcome was “inactive”. In the case of C1CS1, the outcome is reported as “inactive”. For CC(C)[C@@H](C(=O)O[C@@H](C#N)c1cccc(Oc2ccccc2)c1)c1ccc(Cl)cc1, the outcome was “inactive”. For C[N+]1(CCF)[C@@H]2CC[C@H]1CC(OC(=O)C(O)(c1ccccc1)c1ccccc1)C2 (stereo not given in full), the outcome was “inactive”. For CC(Cl)C(=O)O (stereo not given), the outcome was “inactive”. In the case of O=S(=O)(Cl)Cl, the outcome is reported as “inactive”. In the case of C=C(Cl)Cl, the outcome is reported as “inactive”. For OCCCl, the outcome was “inactive”. In the case of CCCCCBr, the outcome is reported as “inactive”. With CC[N+]1(C)CCCC(OC(=O)C(O)(c2ccccc2)c2ccccc2)C1 (stereo not given) the outcome was “inactive”. For O=C(N/N=C/c1ccc([N+](=O)[O-])o1)c1cc([N+](=O)[O-])cc([N+](=O)[O-])c1O, the outcome was “inactive”. In the case of CCCC[N+](CCCC)(CCCC)CCCC, the outcome is reported as “inactive”. For CN[C@@H](C)[C@H](O)c1ccccc1, the outcome was “inactive”. In the case of C[C@@H]1C[C@@H]([C@H](O)CC2CC(=O)NC(=O)C2)C(=O)[C@@H](C)C1, the outcome is reported as “inactive”. In the case of CC(C)CCON=O, the outcome is reported as “inactive”. In the case of CCOP(=O)(O)C(N)=O, the outcome is reported as “inactive”. In the case of CC(O)CN1CCN(CC(=O)[O-])CCN(CC(=O)[O-])CCN(CC(=O)[O-])CC1.[Gd+3] (stereo not given), the outcome is reported as “inactive”. For O=C(NCNC(=O)NC1C(=O)NC(=O)N1CO)NC1C(=O)NC(=O)N1CO (stereo not given), the outcome was “inactive”. With CCCCC(CC)CO[N+](=O)[O-] (stereo not given) the outcome was “inactive”. With Cc1cnc(C2=NC(C)(C(C)C)C(=O)N2)c(C(=O)O)c1 (stereo not given) the outcome was “inactive”. In the case of CCCCC(CC)COC(=O)c1c(Br)c(Br)c(Br)c(Br)c1C(=O)OCC(CC)CCCC (stereo not given), the outcome is reported as “inactive”. With CC(C)c1ccc(NC(=O)N(C)C)cc1 the outcome was “inactive”. In the case of CCSCc1ccccc1OC(=O)NC, the outcome is reported as “inactive”. For O=C(N[C@H]1CN2CCC1CC2)c1ccc2c(c1)OCCO2, the outcome was “inactive”. In the case of CC(C)(C)NCC(O)c1cc(Cl)c(N)c(C(F)(F)F)c1 (stereo not given), the outcome is reported as “inactive”. With C[C@H](N)[C@H](O)c1ccc(O)c(O)c1 the outcome was “inactive”. With O=C(O)COc1cc(Cl)c(Cl)cc1Cl the outcome was “inactive”. In the case of CCCCOC(=O)CCC(=O)OCCCC, the outcome is reported as “inactive”. For CC1(C)[C@H](C(=O)O[C@H](C#N)c2cccc(Oc3ccccc3)c2)[C@@H]1C=C(Br)Br, the outcome was “inactive”.
